Laboratory results from PubChem BioAssay (Tox21).
Results filed as inconclusive are left out. A call without a number means that no potency is given here. Calls of active or inactive are those of the source. Calls follow the shape of the full dose curve.

How the values were obtained:
[1] = target: Acetylcholinesterase (Homo sapiens) (UniProt P22303); assay: Acetylcholinesterase (AChE) small molecule antagonists: colormetric cell-based qHTS assay (AID 1347395); conditions: SH-SY5Y cells AChE activity, colorimetric (Ellman); series mostly up to 115 µM; also: nearly all actives have a fitted effect of over 30% in size; also: potency is read from the fitted curve at half-maximal effect
How it was run: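 Colorimetric read-out: DTNB detects thiocholine released when cellular AChE in SH-SY5Y cells hydrolyses acetylthiocholine. Cells attached overnight, received compound for 30 min at 37 C, then substrate mix for 90 min at 37 C.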

[2] = target: Acetylcholinesterase (Homo sapiens) (UniProt P22303); assay: Acetylcholinesterase (AChE) small molecule antagonists: enzyme-based qHTS assay (AID 1347397); conditions: Potency: AChE enzyme activity inhibition; outcome: AChE enzyme activity inhibition; series mostly up to 115 µM; also: nearly all actives have a fitted effect of over 55% in size; also: potency is read from the fitted curve at half-maximal effect
How it was run: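 Colorimetric DTNB read-out of thiocholine released from acetylthiocholine by recombinant human AChE (50 mU/mL as dispensed). Compounds were preincubated 30 min at RT before substrate/DTNB addition, with a 10 min RT reaction.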

[3] = target: Acetylcholinesterase (Homo sapiens) (UniProt P22303); assay: Acetylcholinesterase (AChE) small molecule antagonists: fluorescence cell-based qHTS assay (AID 1347398); conditions: SH-SY5Y cells; Potency: AChE activity; outcome: AChE activity; series mostly up to 115 µM; also: nearly all actives have a fitted effect of over 50% in size; also: potency is read from the fitted curve at half-maximal effect
How it was run: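 SH-SY5Y, 2,000 cells/well, attached overnight; cmpd 30 min 37 C; acetylthiocholine/Thiolite Green cocktail 40 min RT; fluorescence Ex/Em 490/520 nm.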

[4] = target: Acetylcholinesterase (Homo sapiens) (UniProt P22303); assay: Acetylcholinesterase (AChE) small molecule antagonists: enzyme-based qHTS assay with human liver microsomes (AID 1347399); conditions: Potency: qHTS inhibition; outcome: qHTS inhibition; series mostly up to 115 µM; also: nearly all actives have a fitted effect of over 60% in size
How it was run: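 Recombinant human AChE (50 mU/mL in the enzyme mix) and human liver microsomes (0.25 mg/mL final) were preincubated with compound and NADPH (0.25 mg/mL final) for 30 min at 37 C. Acetylthiocholine/DTNB was then added; thiocholine was read colorimetrically after 10 min at room temperature.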

Sequence of Acetylcholinesterase (Homo sapiens) (P22303 whole entry, looked up): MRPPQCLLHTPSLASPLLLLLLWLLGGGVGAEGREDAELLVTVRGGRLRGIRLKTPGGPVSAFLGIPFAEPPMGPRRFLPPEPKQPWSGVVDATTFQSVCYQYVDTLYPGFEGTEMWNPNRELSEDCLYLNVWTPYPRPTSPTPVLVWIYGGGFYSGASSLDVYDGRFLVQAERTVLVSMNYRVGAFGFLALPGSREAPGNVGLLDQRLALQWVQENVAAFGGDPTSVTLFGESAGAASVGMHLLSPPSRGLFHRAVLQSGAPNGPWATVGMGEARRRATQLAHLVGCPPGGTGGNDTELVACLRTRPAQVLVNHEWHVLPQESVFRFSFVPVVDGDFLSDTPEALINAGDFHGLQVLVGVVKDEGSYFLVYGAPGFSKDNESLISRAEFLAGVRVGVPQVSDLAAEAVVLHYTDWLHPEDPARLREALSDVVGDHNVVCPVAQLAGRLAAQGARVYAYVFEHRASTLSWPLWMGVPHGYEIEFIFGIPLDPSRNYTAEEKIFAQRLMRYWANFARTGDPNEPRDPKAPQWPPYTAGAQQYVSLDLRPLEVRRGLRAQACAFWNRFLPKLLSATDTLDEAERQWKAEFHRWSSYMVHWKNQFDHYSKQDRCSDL

SMILES	Potency [1]	Potency [2]	Potency [3]	Potency [4]
CC(C)(O)c1ccccc1CC[C@@H](SCC1(CC(=O)O)CC1)c1cccc(/C=C/c2ccc3ccc(Cl)cc3n2)c1	inactive	inactive	inactive	inactive
CC(C)Nc1nc(N)nc(Cl)n1	inactive	inactive	inactive	inactive
CC1CCc2nccnc21 (stereo not given)	inactive	inactive	inactive	inactive
CCN1CCC[C@H]1CNC(=O)c1c(OC)ccc(Br)c1OC	inactive	inactive	inactive	inactive
C=C(C)CCCC	inactive	inactive	inactive	inactive
O=C(O)CO	inactive	inactive	inactive	inactive
CCOCCOC(=O)/C=C/c1ccc(OC)cc1	inactive	inactive	inactive	inactive
O=c1[nH]ncc2ccccc12	inactive	inactive	inactive	inactive
CC(C)(O)Cc1ccccc1	inactive	inactive	inactive	inactive
O=C1CCCC(=O)C1	inactive	inactive	inactive	inactive
CC(C)COC(=O)COc1ccc(Cl)cc1Cl	inactive	inactive	inactive	inactive
CC(C(=O)O)c1ccc2c(c1)[nH]c1ccc(Cl)cc12 (stereo not given)	inactive	inactive	inactive	inactive
CC(C)CC(O)Cc1ccccc1 (stereo not given)	inactive	inactive	inactive	inactive
CCCCOC(=O)CC	inactive	inactive	inactive	inactive
CCOc1ncc(F)c(=O)[nH]1	inactive	inactive	inactive	inactive
CCCCCCC#CC(=O)OC	inactive	inactive	inactive	inactive
CC1(C)[C@@H](O)CC[C@]2(C)[C@H]3C(=O)C=C4[C@@H]5C[C@@](C)(C(=O)O)CC[C@]5(C)CC[C@@]4(C)[C@]3(C)CC[C@@H]12	inactive	inactive	inactive	inactive
CC(=O)OC(OC(C)=O)c1ccc([N+](=O)[O-])o1	inactive	inactive	inactive	inactive
COC(=O)[C@@H]1[C@H]2C[C@H]3c4[nH]c5ccccc5c4CCN3C[C@@H]2CC[C@@H]1O	inactive	inactive	inactive	inactive
CC(COc1ccccc1)NN (stereo not given)	inactive	inactive	inactive	inactive

SMILES	Potency [1]	Potency [2]	Potency [3]	Potency [4]
CCCCOCCOC(=O)c1cccnc1	inactive	inactive	inactive	inactive
CC(CN=Cc1ccccc1O)N=Cc1ccccc1O (stereo not given)	inactive	inactive	inactive	inactive
CCCC1CCC(=O)CC1	inactive	inactive	inactive	inactive
CC1OC(=O)C(C)OC1=O (stereo not given)	inactive	inactive	inactive	inactive
O=CNc1ccccc1	inactive	inactive	inactive	inactive
O=S(=O)(O)c1ccc2cc(O)c(S(=O)(=O)O)cc2c1	inactive	inactive	inactive	inactive
CC(=O)NC1(c2cccc(F)c2)CCN(CC[C@@]2(c3ccc(Cl)c(Cl)c3)CN(c3ccccc3)C(=O)CO2)CC1	inactive	inactive	inactive	inactive
O=c1[nH][nH]c(=O)c2cc([N+](=O)[O-])ccc12	inactive	inactive	inactive	inactive
C=CCc1ccccc1OCC(O)CNC(C)C (stereo not given)	inactive	inactive	inactive	inactive
C[C@H]1c2cccc(O)c2C(O)=C2C(=O)[C@]3(O)C(O)=C(C(N)=O)C(=O)[C@@H](N(C)C)[C@@H]3[C@@H](O)[C@@H]21	inactive	inactive	inactive	inactive
NS(=O)(=O)c1cc2c(cc1Cl)NC(C(Cl)Cl)NS2(=O)=O (stereo not given)	inactive	inactive	inactive	inactive
C=C(C)C(=O)OC	inactive	inactive	inactive	inactive
COc1cc2nc(Cl)nc(N)c2cc1OC	inactive	inactive	inactive	inactive
Cc1ccc2c(c1[N+](=O)[O-])C(=O)c1ccccc1C2=O	781 nM (active)	1.39 µM (active)	0.392 µM (active)	inactive
C=C(C)C(=O)OCCCC	inactive	inactive	inactive	inactive
CCCc1ccc(O)c(OC)c1	inactive	inactive	inactive	inactive
CNC(=S)NC	inactive	inactive	inactive	inactive
CCCCCCc1ccc(N)cc1	inactive	inactive	inactive	inactive
C=CS(=O)(=O)O	inactive	inactive	inactive	inactive
CCN(CC)c1ccc2c(-c3ccc(S(=O)(=O)O)cc3S(=O)(=O)[O-])c3ccc(=[N+](CC)CC)cc-3oc2c1	inactive	inactive	41.2 µM (active)	inactive
